From PubChem
Shown are actives, neighbours in structure and some others; about 9.8% of the full set was active somewhere.
HttQ103 aggreg – mutant huntingtin aggregation inhibition. PC12 HttQ103-GFP aggregates, Acumen cytometry, 40 h. Potency, µM (series often up to 46.1 µM), without a hit: at the top dose activity change, negative = inhibition, hits mostly inhibitors. hit rate 1.1% among 220,000; also: potency is read from the fitted curve at half-maximal effect; % is scaled to controls: 0 for no effect and ±100 for the full control effect; nearly all actives have a fitted effect of over 60% in size
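Read-out: GFP aggregate count by laser scanning cytometer (488 nm excitation, 500-530 nm emission, 1–25 µm objects >6 SD above background). Cells: PC12, inducible HTTex1-Q103-GFP, 100 nM tebufenozide; compounds titrated.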
HPGD block – blocks human HPGD enzyme activity; purified HPGD, NADH fluorescence kinetic, PGE2 substrate; Potency, µM, inactives show at the top dose activity change, negative = inhibition, hits mostly inhibitors; hit rate 4.3% among 150,000; AID 894; active = well fitted inhibition curve with a large enough effect, not every such curve was filed as active; inconclusive = small, poorly fitted or top-dose-only effect, or another doubt; inactive = no such curve, though single readings can be large or run the other way; also: potency is read from the fitted curve at half-maximal effect; % is scaled to controls: 0 for no effect and ±100 for the full control effect
Target sequence (P15428 whole entry, looked up): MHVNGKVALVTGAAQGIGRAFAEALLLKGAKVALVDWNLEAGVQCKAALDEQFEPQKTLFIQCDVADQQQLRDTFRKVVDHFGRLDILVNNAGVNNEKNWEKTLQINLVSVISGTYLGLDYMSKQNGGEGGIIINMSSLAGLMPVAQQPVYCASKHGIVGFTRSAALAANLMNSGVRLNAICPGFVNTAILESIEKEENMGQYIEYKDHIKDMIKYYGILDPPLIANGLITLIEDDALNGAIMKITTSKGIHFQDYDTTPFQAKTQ
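20 nM HPGD preincubated 15 min at room temperature with compound in 50 mM Tris-HCl pH 8, 0.01% Tween 20. Started with 1 mM NAD+ and 30 uM prostaglandin E2; NADH fluorescence (360/450 nm) read 5 times over 30-s intervals, last minus first.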
KDM4E inh – blocks human JMJD2E demethylase activity; hit rate 1.6% among 230,000; JMJD2E catalytic domain, FDH-coupled NADH fluorescence (FDH is formaldehyde dehydrogenase); AID 2147; B2RXH2; Potency, µM (top dose mostly 57.1 µM), for the others: at the highest dose activity change, negative = inhibition, hits mostly inhibitors; active = well fitted inhibition curve with a large enough effect, not every such curve was filed as active; inconclusive = small, poorly fitted or top-dose-only effect, or another doubt; inactive = no such curve, though single readings can be large or run the other way;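 also: potency is read from the fitted curve at half-maximal effect; 0% = wells with enzyme and -100% = buffer wells without enzyme; nearly all actives have a fitted effect of over 50% in size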
Target sequence (B2RXH2 1-337 limits assumed): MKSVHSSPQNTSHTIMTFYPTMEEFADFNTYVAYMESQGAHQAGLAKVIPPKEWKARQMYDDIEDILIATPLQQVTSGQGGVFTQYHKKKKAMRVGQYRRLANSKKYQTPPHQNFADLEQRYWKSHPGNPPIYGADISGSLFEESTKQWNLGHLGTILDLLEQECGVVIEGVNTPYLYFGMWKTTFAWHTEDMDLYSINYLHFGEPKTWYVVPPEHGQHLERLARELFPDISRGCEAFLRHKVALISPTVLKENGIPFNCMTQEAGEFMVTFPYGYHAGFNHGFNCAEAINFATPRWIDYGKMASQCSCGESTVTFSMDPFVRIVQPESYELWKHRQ
HTT cytoprotect – protects HTT-Q103 PC12 cells, measured by ATP; PC12 HTT-Q103 induced, cytoprotection, ATP luminescence, 40 h; hit rate 0.14% among 230,000; Potency, µM (top dose mostly 56.4 µM), without a hit: cytoprotection (ATP increase), hits mostly activators; also: potency is read from the fitted curve at half-maximal effect; % of control where 0% means no effect; nearly all actives have a fitted effect of over 45% in size
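Huntington model: PC12 line, ecdysone-inducible HTTQ103 exon1–GFP, tebufenozide 100 nM. Test articles in a dose series. Endpoint luminescence from cellular ATP.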
CBFb RUNX1 block – CBF-beta/RUNX1 interaction disruption; 230,000 tested, under 10 active; AID 1477; AlphaScreen CBFb-His/RUNX1-biotin binding, biochemical; Q01196+Q13951; Potency, µM (top dose mostly 59.8 µM), for inactives: at the top dose activity, negative = inhibition, most hits filed as inhibitors; also: % of control where 0% means no effect
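AlphaScreen binding: CBFb-His and RUNX1-biotin (30 nM each) preincubated 20 min, compound added for 15 min, then nickel and streptavidin beads for 90 min, all at room temperature. Disruption of the interaction by any mechanism counts as activity.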
ALDH1A1 inh – ALDH1A1 (human) enzyme inhibition. AID 1030. hit rate 7.3% among 220,000. Potency, µM (highest dose often 75.3 µM), for the others: top-dose activity, negative = inhibition, hits mostly inhibitors. Purified ALDH1A1, NADH fluorescence, propionaldehyde substrate. P00352; active = well fitted inhibition curve with a large enough effect, not every such curve was filed as active; inconclusive = small, poorly fitted or top-dose-only effect, or another doubt; inactive = no such curve, though single readings can be large or run the other way;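 also: potency is read from the fitted curve at half-maximal effect; plate controls were no enzyme wells and a reference inhibitor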
* hit, by the source's call; u = inconclusive; x = no result given; ! = not active in a repeat; [ ] = another dose, or the depositor's remark. Unless noted, calls follow the shape of the dose curve; as a rule, active = well fitted curve in the direction sought with a large enough effect; inconclusive = small, poorly fitted or top-dose-only effect, or another doubt; inactive = no such curve, though single readings can be large; an effect the other way counts as inactive or inconclusive.

SMILES	HttQ103 aggreg	HPGD block	KDM4E inh	HTT cytoprotect	CBFb RUNX1 block	ALDH1A1 inh
CCCCCCOC(=O)CCc1c(C)nc(N)[nH]c1=O	-2.6%	0.6%	-0.1%	10.6%	4.9%	19.3%
COC(=O)N[C@H](C[N+](=O)[O-])c1cccc(C)c1	x	-8.4%	2.1%	x	14.1%	4.7%
Cc1ccc(OCc2nc(-c3ccccn3)no2)c(Br)c1	u	17.8µM*	-2.3%	-116.6%	0.1%	u
Fc1ccc(CSc2ncnc3ccccc23)cc1	15.5%	x	-7.3%	-17.0%[10 µM]	1.4%	-5.7%
COc1ccc(CCCc2n[nH]c(=S)o2)cc1C	-11.9%	x	-18.1%	-38.6%	0.3%	8.91µM*
Cc1ccc(S(=O)(=O)Nc2ccc(N(C)C)cc2)cc1	9.5%[9.22 µM]	x	-9.9%	-30.6%[1.9 µM]	u	u
CCOc1cccc(CNc2ccc(O)cc2)c1OCc1ccc(Cl)cc1	23.0%	-19.1%	-27.9%	-15.3%	-0.1%	2.24µM*
Cc1onc(-c2ccccc2)c1C(=O)Nc1ccc(-c2nnc3n2CCCCC3)cc1	-18.9%	7.08µM*	-4.3%	-11.2%[10 µM]	6.0%	2.7%
Cc1ccc(N(C(C)C(=O)N2CCOCC2)S(C)(=O)=O)cc1C (configuration not stated)	3.0%	x	2.3%	11.2%[10 µM]	-5.2%	3.6%
Cc1cccc(Cn2c(SCCN3CCCCC3)nc3c2c(=O)[nH]c(=O)n3C)c1	11.1%[9.22 µM]	x	14.9%	-8.0%[10 µM]	8.4%	x
CCc1ccc(NC(=S)N(Cc2cccc(Br)c2)CC2CCC(C(=O)O)CC2)cc1 (configuration not stated)	-6.4%	x	-2.2%	-38.7%	2.2%	-1.7%
CN(C)S(=O)(=O)c1cccc(NC(=O)COC(=O)/C=C/c2ccco2)c1	-4.3%	-15.5%	12.2%	10.6%[10 µM]	-23.6%	-7.3%
Cc1ccc2nc(/C(C#N)=C\c3cc(O)ccc3[N+](=O)[O-])[nH]c2c1	-1.3%	x	-2.0%	-129.6%	-6.8%	1.9%
CC(C)CNC(=O)c1cc(-c2ccc(Cl)c(Cl)c2)on1	17.8%	-11.4%	-8.9%	-15.5%	13.9%	-11.7%
Nc1nc2c(ncn2CCC(CO)CO)c(=O)[nH]1	18.7%	x	x	7.4%	x	x
CCOC(=O)c1ccc(NC(=O)C2(c3ccc(Cl)cc3)CCCC2)cc1	4.5%	-1.6%	-1.5%	15.3%	-0.4%	-6.3%
N=C(N)S/C=C\C(=O)O	x	35.5µM*	-11.5%	u	10.0%	7.94µM*
O=C(OC(C(=O)NCC1CCCO1)c1ccc(F)cc1)c1ccco1 (configuration not stated)	u	-4.7%	10.2%	-2.5%[10 µM]	1.1%	-5.2%
N#C/C(=C\c1cc([N+](=O)[O-])c(N2CCOCC2)cc1N1CCOCC1)c1nc2ccccc2[nH]1	18.7%	14.1µM*	-2.9%	-1.8%[10 µM]	u	-13.6%
CCOc1ccc(C2Nc3ccc4ccccc4c3-c3c2c(=O)oc2ccccc32)cc1 (configuration not stated)	-1.7%	u	u	-42.9%	10.8%	u
Cc1cc(=O)[nH]c(N/N=C/c2ccccn2)n1	u	-18.3%	-0.9%	-66.6%[10 µM]	2.1%	-12.7%
CCNC(=S)N1CCC(C(N)=O)CC1	-19.2%[9.22 µM]	x	-2.7%	-3.4%[10 µM]	4.6%	x
CCc1ccccc1N(C1=NCCCS1)S(=O)(=O)c1ccc(C(C)(C)C)cc1	1.8%	-16.9%	-1.3%	19.4%[10 µM]	26.8%	0.794µM*
N#CC1=C2C=CC=CN2CC1=O	23.6%	u	u	-17.4%	-4.6%	u
C=CCNC(=O)/C(C#N)=C/c1c(N(Cc2ccccc2)Cc2ccccc2)nc2ccccn2c1=O	u	-18.1%	u	u	-1.0%	7.08µM*
SMILES	HttQ103 aggreg	HPGD block	KDM4E inh	HTT cytoprotect	CBFb RUNX1 block	ALDH1A1 inh
O=S(=O)(Oc1ccccc1/C=N/n1cnnc1)c1ccccc1	-2.7%[9.22 µM]	x	0.4%	-9.2%	1.3%	22.4µM*
CC1CCN(C(=O)C(C)Sc2nc(-c3ccccc3)cc(C(F)(F)F)n2)CC1 (configuration not stated)	-32.0%	15.8µM*	1.7%	-17.0%	6.9%	u
OCCC1CN(Cc2nc3ccccc3s2)CCN1C1CCCC1 (configuration not stated)	-6.8%[9.22 µM]	x	0.0%	14.2%[10 µM]	-0.8%	-12.6%
COc1ccccc1Nc1nnc(SCC2CCCCO2)s1 (configuration not stated)	u	x	-29.5%	-185.3%	13.8%	31.6µM*
COc1ccc(S(=O)(=O)N(C)c2ccc(C(=O)NC3CCCC3)cc2)cc1	5.8%	x	7.3%	u	2.4%	-7.5%
O=C1C(=O)c2ccc(-c3ccccc3)cc2-c2ccccc21	4.47µM*	-11.8%	-1.3%	-97.2%[10 µM]	-16.3%	1.3%
COc1ccc(NC(=O)C2CCCN2C(=O)NCc2ccccc2)cc1 (configuration not stated)	2.2%	x	2.6%	-30.2%	u	4.4%
CCC(C)c1ccc(NC(=O)c2cccnc2)cc1 (configuration not stated)	-2.3%	-10.7%	2.6%	-25.8%[10 µM]	12.8%	u
Cc1ccc(-c2noc(-c3ccoc3C)n2)cc1	1.4%[9.22 µM]	x	-0.9%	-29.1%	0.0%	-3.4%
CC1(C)COC2(OC1)C(=O)N(CN1CCOCC1)c1ccccc12	0.6%[9.22 µM]	x	7.6%	7.2%[10 µM]	4.4%	-5.2%
CCCc1nc(SCC(=O)N2CCC(Cc3ccccc3)CC2)c2c(=O)n(C)c(=O)n(C)c2n1	25.1µM*	-17.3%	0.1%	-25.5%	1.2%	17.8µM*
Cc1csc(SCc2nc3scc(-c4ccccc4)c3c(=O)[nH]2)n1	-20.5%	x	2.6%	-26.1%	-6.9%	u
O=C(CSc1n[nH]c(-c2ccccc2)n1)Nc1ccc(N2CCOCC2)cc1	-5.9%	x	1.2%	-26.6%	9.3%	22.4µM*
NC(=O)c1ccc(-n2c(CCC(=O)O)ccc2-c2cccs2)cc1	8.0%	x	-1.2%	-14.6%	-3.6%	3.16µM*
O=C(Nc1ccccc1)c1cc2ccccc2c(=O)s1	11.2µM*	-22.0%	1.3%	x	12.4%	-4.4%
O=C(c1cccs1)N1CCC(c2nc3c(nnn3Cc3ccccc3)c(=O)[nH]2)CC1	3.2%	x	-1.5%	-5.3%[10 µM]	3.4%	u
COC(=O)c1c(C(=O)OC)c2n(c1C)CCC2	6.6%	-4.9%	10.4%	9.1%	-4.2%	7.0%
